For experiment [1], the system named is XIP peptide (Xip251-270) binding. The experiment is described as follows: XIP fragment 251-270 binding compounds – biochemical, small-molecule microarray, fluorescence 635/667 nm, 0.1 µg/mL protein, primary screen (AID 1182). Conditions: fluorescent protein binding, 635 nm, higher = more signal, called active from +8 up or from −8 down.
For a further experiment, the system named is XIP peptide (Xip251-270). The experiment is described as follows: compounds binding XIP fragment 251-270 – biochemical, small-molecule microarray, fluorescence 635/667 nm, 0.5 µg/mL protein, primary screen (AID 1183). The settings on record: fluorescence 635 nm, higher = more signal.
Experiment [2] is described as follows: blood-stage malaria parasite viability loss – strain 3D7, DAPI fluorescence, 100 nL, primary screen (AID 1184).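 Further: parasites grown inside human red blood cells in medium with human serum.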 Conditions: P. falciparum 3D7 growth, 3 d, higher = more signal.
For experiment [3], the target named is Homeobox protein Hox-A13 (Mus musculus) (UniProt Q62424). Nature of the experiment: disruptors of Hoxa13 oligonucleotide interaction – biochemical, fluorescence polarization, labeled oligonucleotide, primary screen (AID 1185). Conditions: Hoxa13:DNA binding, 15 min, higher = more signal, called active from +8 up or from −8 down. (Fluorescence polarisation rises when a labelled molecule tumbles more slowly, as on binding a larger partner.)

Experiment [4] in a line: blockers of DNA damage checkpoint Chk1 activation – imaging, HeLa, hydroxyurea, phospho-Chk1 antibody, percent positive cells, primary screen (AID 1186). The settings on record: hydroxyurea-induced phospho-Chk1 immunofluorescence imaging, higher = more signal.
Experiment [5] in a line: blockers of DNA damage checkpoint Chk1 activation – imaging, HeLa, hydroxyurea, phospho-Chk1 nuclear intensity, primary screen (AID 1187). The settings on record: hydroxyurea-induced phospho-Chk1 immunofluorescence imaging, higher = more signal.

Activity calls are given as the source filed them. Unless noted, how the calls were made is not given here.

Chain of Homeobox protein Hox-A13 (Mus musculus) (Q62424 whole entry, looked up): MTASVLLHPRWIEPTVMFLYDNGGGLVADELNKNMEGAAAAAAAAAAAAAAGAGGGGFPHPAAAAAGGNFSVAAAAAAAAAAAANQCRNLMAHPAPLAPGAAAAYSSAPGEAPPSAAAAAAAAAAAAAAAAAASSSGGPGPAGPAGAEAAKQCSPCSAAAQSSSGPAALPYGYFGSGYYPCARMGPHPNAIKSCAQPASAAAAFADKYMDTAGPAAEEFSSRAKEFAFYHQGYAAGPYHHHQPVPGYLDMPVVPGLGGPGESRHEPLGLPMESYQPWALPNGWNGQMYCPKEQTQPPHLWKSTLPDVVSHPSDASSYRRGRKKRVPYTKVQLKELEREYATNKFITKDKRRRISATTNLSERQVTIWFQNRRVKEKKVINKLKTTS

With `Cc1ccc(S[C@]2(C(=O)NC3CC3)CC(=O)N(C3Cc4ccccc4C3)[C@@H]2c2ccc(CO)cc2I)cc1`, the composite z-score in experiment [1] was 0.406 (inactive); in the experiment with XIP peptide (Xip251-270), 0.559. Also, the z-score in experiment [2] is -0.396; in experiment [3], -2.46 (inactive); in experiment [4], 0.586 (inactive); in experiment [5], 0.97 (inactive).
On to `CCCN1C(=O)[C@@]2(c3ccc([N+](=O)[O-])cc3)CC(=O)N(C3CCCCC3)[C@@H]2c2ccc(CO)cc21`, for which the figures for the composite z-score (in experiment [1]; in the experiment on XIP peptide (Xip251-270)) were -0.403 (inactive) and 0.107, respectively. For the same molecule, the z-score in experiment [2] was 0.069; in experiment [3], -1.26 (inactive); in experiment [4], 0.257 (inactive); in experiment [5], 0.105 (inactive).
As to `O=C(NCCN1CCOCC1)[C@@H]1c2ccccc2C(=O)N(CC23CC4CC(CC(C4)C2)C3)[C@H]1c1ccc(CO)cc1`, the composite z-score in experiment [1] is 0.238 (inactive); in the experiment with XIP peptide (Xip251-270) it was 0.771. For the same molecule, the z-score is -1.32 in experiment [2], -5.14 (inactive) in experiment [3], 0.333 (inactive) in experiment [4] and 0.707 (inactive) in experiment [5].
Turning to `CCN1C(=O)C2CC(=O)C3C(CN(S(=O)(=O)c4ccc(C)cc4)C3c3ccc(C)cc3)C2C1=O` (configuration not stated), the results for the composite z-score (in experiment [1]; with XIP peptide (Xip251-270)) were 0.761 (inactive) and -0.248, respectively. Further, the z-score is 0.38 in experiment [2], -4.69 (inactive) in experiment [3], 0.137 (inactive) in experiment [4] and -0.0394 (inactive) in experiment [5].
With `C=CCNC(=O)[C@@H]1[C@H]2C(=O)O[C@H](c3ccccc3)[C@H](c3ccccc3)N2[C@H](c2ccc(OCCO)cc2)[C@@]12C(=O)N(C(=O)OCCOC)c1ccccc12`, the values for the composite z-score (in experiment [1]; with XIP peptide (Xip251-270)) were 1.44 (inactive) and 0.718, respectively. For the same molecule, the z-score in experiment [2] is -0.643; in experiment [3] it was -3.58 (inactive); in experiment [4], -0.0546 (inactive); in experiment [5], 0.0358 (inactive).
`C=C(C(=O)CC[C@@H](OC(=O)c1cccnc1)c1cccc(OCCO)c1)C(C)C`: the composite z-score is -0.0726 (inactive) in experiment [1] and 0.61 with XIP peptide (Xip251-270). Moreover, the z-score is -2.56 in experiment [2], -3.51 (inactive) in experiment [3], -0.361 (inactive) in experiment [4] and 0.519 (inactive) in experiment [5].
For `Cc1c(NC(=O)/C(C#N)=C/C=C/c2ccc([N+](=O)[O-])cc2)c(=O)n(-c2ccccc2)n1C`, the composite z-score in experiment [1] was 1.97 (inactive); with XIP peptide (Xip251-270), 0.77. Also, the z-score in experiment [2] was -0.363; in experiment [3] it was -4.12 (inactive); in experiment [4], -0.023 (inactive); in experiment [5] it was 0.501 (inactive).
With `COC(=O)[C@@]1(Cc2ccc(F)cc2)[C@H]2c3cc(C(=O)N(C)C)n(CCF)c3C[C@H]2CN1C(=O)c1ccccc1`, the figures for the composite z-score (in experiment [1]; in the experiment with XIP peptide (Xip251-270)) were 0.588 (inactive) and 0.779, respectively. Also, the z-score in experiment [2] was -0.552; in experiment [3], -5.09 (inactive); in experiment [4], -0.847 (inactive); in experiment [5], -0.595 (inactive).
Take `[N-]=[N+]=NCc1ccccc1[C@H]1OC(c2ccc(OCCCO)cc2)=N[C@@]1(Cc1ccccc1N=[N+]=[N-])C(=O)O`: the figures for the composite z-score (in experiment [1]; in the experiment on XIP peptide (Xip251-270)) were 0.107 (inactive) and 0.76, respectively. Moreover, the z-score was 0.58 in experiment [2], -4.41 (inactive) in experiment [3], -0.0666 (inactive) in experiment [4] and 0.194 (inactive) in experiment [5].
Turning to `CCCCC(=C=CC[C@H](O)c1cccc(OCCO)c1)C[C@H](O)c1cc(Cl)cc(Cl)c1O`, the composite z-score in experiment [1] is 0.878 (inactive); in the experiment on XIP peptide (Xip251-270) it was 0.592. Also, the z-score in experiment [2] was -1.16; in experiment [3] it was -4.28 (inactive); in experiment [4] it was -0.755 (inactive); in experiment [5] it was 0.0773 (inactive).
For `C=CC[C@]1(C(=O)NCCN2CCOCC2)N=C(c2ccc(OCCCO)cc2)O[C@H]1c1ccccc1`, the figures for the composite z-score (in experiment [1]; in the experiment with XIP peptide (Xip251-270)) were 0.212 (inactive) and 0.492, respectively. Further, the z-score in experiment [2] was -0.188; in experiment [3] it was -6.22 (inactive); in experiment [4], -0.116 (inactive); in experiment [5], 0.106 (inactive).
Consider `CN1C(=O)C2CC=C(C3=CCO[C@@H]3[C@H]3CCCN3S(=O)(=O)c3ccccc3[N+](=O)[O-])CC2C1=O` (some centres not stated), for which the composite z-score in experiment [1] was 0.162 (inactive); in the experiment with XIP peptide (Xip251-270), 0.728. Further, the z-score in experiment [2] was 0.561; in experiment [3], -6.57 (inactive); in experiment [4], -0.0719 (inactive); in experiment [5], 0.234 (inactive).
On to `C=CCOC(=O)[C@@H]1[C@H]2C(=O)O[C@H](c3ccccc3)[C@H](c3ccccc3)N2[C@H](c2ccc(OCCOC(=O)[C@H]3C[C@H]4C(=O)N[C@@H](CCCCN(C)C)C(=O)N4[C@H]3c3cccc(OCCO)c3)cc2)[C@@]12C(=O)Nc1ccccc12`, for which the composite z-score is 0.876 (inactive) in experiment [1] and 0.686 in the experiment on XIP peptide (Xip251-270). Besides, the z-score in experiment [2] is -0.405; in experiment [3], -1.64 (inactive); in experiment [4], -0.224 (inactive); in experiment [5], -0.375 (inactive).
In the case of `N#Cc1ccc(NN2C(C(O)c3ccc(B(O)O)cc3)C=CC3CN(c4ccccc4)C(=O)C32)cc1` (configuration not stated), the composite z-score in experiment [1] is -0.0004 (inactive); with XIP peptide (Xip251-270), 0.658. In addition, the z-score in experiment [2] is -0.0223; in experiment [3], -2.55 (inactive); in experiment [4], -1.03 (inactive); in experiment [5] it was -0.622 (inactive).
`COC(=O)[C@@]1(Cc2ccc(F)cc2)[C@@H]2C(=CC(=O)[C@H]2CC(=O)C(=O)N2CCCC2)CN1C(=O)c1ccccc1`: the results for the composite z-score (in experiment [1]; in the experiment on XIP peptide (Xip251-270)) were 0.47 (inactive) and 0.839, respectively. In addition, the z-score was -1.72 in experiment [2], -4.84 (inactive) in experiment [3], 0.261 (inactive) in experiment [4] and 0.278 (inactive) in experiment [5].
On to `COC(=O)[C@@]1(Cc2ccccc2)[C@H]2c3cc(C(=O)N(C)C)n(CCF)c3C[C@H]2CN1C(=O)c1ccccc1`, for which the composite z-score is 1.3 (inactive) in experiment [1] and -0.504 in the experiment with XIP peptide (Xip251-270). Besides, the z-score was -0.684 in experiment [2], -4.95 (inactive) in experiment [3], -0.441 (inactive) in experiment [4] and -0.748 (inactive) in experiment [5].
For the molecule `COCCOC(=O)N1C(=O)[C@@]2(c3cc(C#CC4=CCCCC4)ccc31)[C@H](C(=O)N1CCCCCCC1)[C@H]1C(=O)O[C@H](c3ccccc3)[C@H](c3ccccc3)N1[C@@H]2c1ccccc1OCCO`, the values for the composite z-score (in experiment [1]; in the experiment with XIP peptide (Xip251-270)) were 0.502 (inactive) and 0.712, respectively. Moreover, the z-score was -2.04 in experiment [2], 3.21 (inactive) in experiment [3], -0.245 (inactive) in experiment [4] and -0.178 (inactive) in experiment [5].
